High-throughput results as filed in PubChem BioAssay.
The full list was thinned out, with hits kept by preference.
TTR transcr act: TTR transcription activation, primary screen; SH-SY5Y TTR promoter Gaussia luciferase, luminescence; 100% = recombinant luciferase protein wells; activation, % at 16.7 µM; 92,000 compounds, 1.3% hits; AID 1117267;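 active means activation above the mean of all tested compounds plus 3 SD, cut at about 9.5% in these data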;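 further: cells exposed to compounds for one day before reading; 0% = median of all test compound wells on the plate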
TTR inh HuH7: counter-screen for TTR activators: TTR transcription inhibitors in HuH7 cells. shares compounds with TTR transcr act. 1,100 compounds, 4% hits. inhibition, % at 16.7 µM. HuH7 TTR promoter-Gaussia luciferase reporter, luminescence;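 active means average inhibition above the solvent-only control wells' mean plus 3 SD, cut at about 15% in these data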;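 further: 0% = cells with DMSO only and 100% = cells with inhibitor control FD; inhibitors lower well luminescence so higher value means more inhibition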
TTR act confirm: human TTR transcription activation, confirmation; AID 1117280; activation, % at 16.7 µM; shares compounds with TTR transcr act; SHSY5Y TTR promoter Gaussia luciferase, luminescence; 100% = purified Lucia enzyme wells, no cells; 1,100 tested, under 10 active;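 active means mean activation above a set limit taken from the earlier primary screen, cut at about 11% in these data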;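 further: 0% = DMSO-treated cells and 100% = recombinant Lucia luciferase without cells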
Active calls of the source: *.

Screening Cc1cc(C(=O)NNC(=O)Nc2ccc(Cl)cc2)no1 returned TTR transcr act 0.
CNC(=S)N(Cc1ccco1)Cc1cc2cc3c(cc2[nH]c1=O)OCCO3 was read as TTR transcr act -2.
`COc1ccc(/C=C(\C#N)C(=O)Nc2cc(C)c(Cl)cc2OC)cc1O` gave TTR transcr act 12*, TTR inh HuH7 -4 and TTR act confirm 0.
`CC(C)[C@H]1COCCS(=O)(=O)N1Cc1ccccc1-c1ccccc1` gave TTR transcr act 4.
Screening CC(C)C[C@H](NC(C)(C)C(=O)NC1CCCCC1)C(=O)NCC(c1ccccc1)c1ccccc1 returned TTR transcr act -1.
Screening COC(=O)[C@]12C[C@H](CC(=O)N3CCN(C(=O)c4ccco4)CC3)C(=O)N(Cc3ccc(Cl)cc3Cl)C1=C[C@H](COCc1ccccc1)O[C@@H]2C returned TTR transcr act -3.
Cc1ccc([C@@H]2CC=C(C(=O)O)[C@H](c3ccccc3)N2S(=O)(=O)c2ccc(C)cc2)cc1 was read as TTR transcr act -1.
For Cc1ccc(N2CC(C)Cn3c2nc2c3c(=O)n(CC(=O)OCc3ccccc3)c(=O)n2C)cc1C (configuration not stated) the results were TTR transcr act 1.
For CCC(=O)Nc1cc(Cl)ccc1N1CCN(C(=O)CC)CC1 the results were TTR transcr act 12*, TTR inh HuH7 -4 and TTR act confirm 0.
`CCOc1ccccc1NC(=O)CCCc1ccc(OC)c(C)c1` gave TTR transcr act -2.
CC(C(=O)OCC(=O)NC1CCCC1)N1C(=O)c2ccccc2C1=O (configuration not stated) was read as TTR transcr act 1.
Screening Cc1nc(-c2ccc(C#N)cc2)cs1 returned TTR transcr act 1.
`O=C(COC(=O)c1ccc([N+](=O)[O-])o1)Nc1ncc(Cl)cc1Cl` gave TTR transcr act -2.
`O=C1/C(=C/c2ccncc2)N=C2CCCCCN12` gave TTR transcr act 47*, TTR inh HuH7 -12 and TTR act confirm 0.
CN1C(=O)C(c2cn(C)c3ccccc23)(c2cn(C)c3ccccc23)c2cc(Br)ccc21 was read as TTR transcr act 0.
`COc1ccccc1CNC(=O)c1cc(-c2ccccc2C)nn1CC1CC(c2cccnc2)=NO1` (configuration not stated) gave TTR transcr act -3.
Cc1ccccc1C(=O)c1ccccc1C(=O)c1ccccc1 was read as TTR transcr act 6.
For CCOc1ccccc1NC(=O)C1CCCN1S(=O)(=O)c1ccc2c(c1)C(C)(C)C(=O)N2C (configuration not stated) the results were TTR transcr act 12*, TTR inh HuH7 -15 and TTR act confirm 0.
For OC1COCOC1C(O)C1OCOCC1O (configuration not stated) the results were TTR transcr act 1.
O=C(NCc1nnc2c3ccccc3c(-c3ccccc3)nn12)c1ccccc1Cl was read as TTR transcr act 14*, TTR inh HuH7 -6 and TTR act confirm 0.
Cc1cc(Br)ccc1NC(=O)C1CCN(C(=O)c2ccco2)CC1 was read as TTR transcr act -1.
Cc1ccc(SCCN2CCN(C)CCC2=O)cc1 was read as TTR transcr act 0.
Cc1ccccc1NC(=O)NCc1ccccn1 was read as TTR transcr act 0.
Screening NC(=O)COC(=O)c1cc(=O)[nH]c2ccccc12 returned TTR transcr act 0.
`Cc1cccc(NC(c2ccc(O)cc2)c2ccc3ccc(C)nc3c2O)n1` (configuration not stated) gave TTR transcr act 15*, TTR inh HuH7 20* and TTR act confirm 0.
For COc1ccc(N2C[C@H](CSC)[C@@H](CC(=O)Nc3ccc(Br)cc3)C2=O)cc1 the results were TTR transcr act 0.
For CCOc1ccccc1/C=C/c1cc(C(=O)O)c2ccccc2n1 the results were TTR transcr act 35*, TTR inh HuH7 -20 and TTR act confirm 1.
Screening CSc1sc(C(=O)NC(=O)NCc2ccncc2)c(C)c1-c1ccon1 returned TTR transcr act -1.
O=S(Cc1cc(Sc2ccccc2)nc(-c2ccccc2)n1)c1ccccc1 (configuration not stated) was read as TTR transcr act 12*, TTR inh HuH7 12 and TTR act confirm -1.
For CCC(C(=O)NCc1ccccc1)n1c(-c2cccs2)nc2ccccc21 (configuration not stated) the results were TTR transcr act 11*, TTR inh HuH7 -6 and TTR act confirm 2.
Screening COC(=O)[C@@]1(C)[C@H]2C(=O)N(Cc3ccccc3)C(=O)[C@H]2[C@H]2CN(C)C(=NC3CCCCC3)N21 returned TTR transcr act 5.
For Cc1cc(C)c(C#N)c(SCC(=O)N2CCN(Cc3ccccc3)CC2)n1 the results were TTR transcr act -3.
Screening COc1ccc(CCn2c(C)nc3ccccc3c2=O)cc1OC returned TTR transcr act 0.
CC(C)Cn1cnc2c1c(=O)n(CC(=O)N(C)C)c(=O)n2Cc1ccccc1 was read as TTR transcr act 0.
`Cc1cccc(C(=O)NCCc2n[nH]c(=S)n2C)c1` gave TTR transcr act 0.
Cc1cccc(N2CCN(C(=O)COc3noc4nc(C)cc(C)c34)CC2C)c1 (configuration not stated) was read as TTR transcr act 1.
COc1cc(/C=N/NC(=O)c2ccc(CSc3nncn3C)cc2)cc(OC)c1O was read as TTR transcr act 1.
For CO[C@@H]1CN(C)C(=O)c2ccc(NS(=O)(=O)c3c(C)noc3C)cc2OC[C@@H](C)NC[C@@H]1C the results were TTR transcr act -1.
Screening CCCCC(=O)Nc1ccc(NC(=O)CCCC)nc1 returned TTR transcr act 0.
For O=C(Nc1ccc(Cl)cc1)NN1CCCCCC1 the results were TTR transcr act 17*, TTR inh HuH7 2 and TTR act confirm 0.
COc1ccc(OC)c(N(CC(=O)Nc2ccccc2F)S(=O)(=O)c2ccccc2)c1 was read as TTR transcr act -2.
Screening COc1ccc(-c2csc(C(O)c3ccc(F)c(OC)c3)n2)cc1 (configuration not stated) returned TTR transcr act -4.
Screening Cc1ccc([C@H]2C[C@@H](O)[C@H](n3cc(-c4ccc(F)cc4)nn3)CN2C(=O)c2cccs2)cc1 returned TTR transcr act 11*, TTR inh HuH7 15* and TTR act confirm 0.
O=C(CSc1ncnc2nc[nH]c12)c1ccc([N+](=O)[O-])cc1 was read as TTR transcr act 29*, TTR inh HuH7 2 and TTR act confirm -1.
Screening CCOc1ccc(S(=O)(=O)N2CCN(C(=O)Cc3ccc(S(=O)(=O)N4CCOCC4)s3)CC2)cc1 returned TTR transcr act 3.
Screening CNCCCNC(=O)c1ccc(/C=N/O)nc1 returned TTR transcr act -1.
`Cc1cc(SCC(=O)N/N=C/c2ccc(O)c(O)c2)c(C)cc1Br` gave TTR transcr act 4.
Cc1ccccc1CN1N=C(/C=C/c2ccccc2)CCC1=O was read as TTR transcr act 2.
Screening CC1(C(=O)Nc2ccc3ccccc3c2)CCC(=O)N1C1CCN(Cc2ccccc2)CC1 (configuration not stated) returned TTR transcr act -1.
For O=C(OCC#CCSc1nnc(-c2cc3ccccc3cc2O)o1)c1ccc(F)cc1 the results were TTR transcr act 0.
`Cn1cc2cc([N+](=O)[O-])ccc2n1` gave TTR transcr act 4.
